Source: the supplement of paper PMC5940239

Columns and labels:
[1] = test system: Madurella mycetomatis MM55; assay: percent growth relative to solvent control; higher = less inhibition, active = 20 or less; conditions: 100 µM; 7 days
[2] = test system: Madurella mycetomatis MM55; conditions: 7 days
[3] = test system: Madurella mycetomatis MM55; assay: IC90; higher = less potent; conditions: 7 days

| SMILES | percent growth [1] | IC50 [2] [µM] | IC90 [3] [µM] |
| --- | --- | --- | --- |
| CC(C)(C)C(O)C(Oc1ccc(-c2ccccc2)cc1)n1cncn1 (centres undefined) | -0.373% (active) | – | – |
| CO[C@@H]1CN(c2ccc(C#CC3(O)CN4CCC3CC4)c(Cc3ccccc3)n2)C[C@H]1O (some centres undefined) | 81.3% (inactive) | – | – |
| Nc1c2c(nc3sc4c(c13)CCCC4)CCCC2 | -0.0392% (active) | 9.7 | 16.4 |
| CC1COC(Cn2cncn2)(c2ccc(Oc3ccc(Cl)cc3)cc2Cl)O1 (centres undefined) | 0.489% (active) | – | – |
| O=C1O[C@@H](CO)CN1c1cc(F)c(C2=CCN(Cc3ccccc3)CC2)c(F)c1 | 70.2% (inactive) | – | – |
| CO/N=C(\C(=O)OC)c1ccccc1CO/N=C(\C)c1cccc(C(F)(F)F)c1 | 0.385% (active) | 1.05 | 28.1 |
| CC1(C)OB(O)c2ccc(C3=NOC(c4cc(Cl)c(F)c(Cl)c4)(C(F)(F)F)C3)cc21 (centres undefined) | -0.6% (active) | 11.7 | 19.4 |
| O=C1O[C@@H](COc2ccon2)CN1c1cc(F)c(C2=CCN(Cc3ccccc3)CC2)c(F)c1 | 20.9% (inactive) | – | – |
| Cc1cccc(C(=O)Nc2ccnc(N(C)C3CCN(CC(C)C)CC3)c2)c1 | 1.78% (active) | 26.2 | 53.4 |
| CCc1nn(C)c(C(=O)NCc2ccc(Oc3ccc(C)cc3)cc2)c1Cl | 46.6% (inactive) | – | – |
| CO/C=C(/C(=O)OC)c1ccccc1Oc1cc(Oc2ccccc2C#N)ncn1 | 1.6% (active) | 0.6 | 20.4 |
| Cc1cc(C2=NOC(c3cc(Cl)c(F)c(Cl)c3)(C(F)(F)F)C2)ccc1C(=O)NCc1ccc2c(c1)C(C)(C)OB2O (centres undefined) | 124% (inactive) | – | – |
| Cc1nn(Cc2ccccc2)c(Cl)c1C(=O)NC1CCCCCC1 | 91.1% (inactive) | – | – |
| Cc1nn(C)c(C)c1NS(=O)(=O)c1c(Cl)cc(-c2ccnc(N3CCNCC3)c2)cc1Cl | 86% (inactive) | – | – |
